# Data from PubChem BioAssay (NCATS).
# Where “and” joins values, the source holds several entries; their conditions need not be identical. Equal entries are not always repeated. Inconclusive results are not listed. Where a call stands in place of a potency, no number is given. Calls of active or inactive are those of the source. Calls come from the whole dose curve; as a rule, active = well fitted inhibition curve with a large enough effect; inconclusive = small, poorly fitted or top-dose-only effect; inactive = no such curve, though single readings can be large or run the other way.
# Target: Cytochrome P450 2C9 (Homo sapiens) (UniProt P11712)
# Test: qHTS Assay for Inhibitors and Substrates of Cytochrome P450 2C9 (AID 883); note: nearly all actives have a fitted effect of over 60% in size
# Conditions: recombinant CYP2C9, luciferin-H luminescence, 60 min; series mostly up to 57.1 µM
# Procedure: NIH Molecular Libraries Screening Centers Network [MLSCN] NIH Chemical Genomics Center [NCGC] MLSCN Grant: None NCGC Assay Overview: The P450 gene superfamily is involved in the metabolism and clearance of xenobiotics. This assay used human CYP2C9 to measure the hydroxylation of deoxyluciferin (Luciferin-H; P450 Glo-Buffer) to luciferin. The luciferin is then measured by luminescence after the addition of a luciferase detection reagent. Luciferin-H concentration in the assay was equal to its Michaelis constant KM for CYP2C9. Inhibitors and some substrates limit the production of luciferin, and decrease measured luminescence.
# NCGC Assay Protocol Summary: Two uL of enzyme and substrate mix (final concentrations: 10nM CYP2C9, 100uM Luciferin-H, 25mM KPO4) were dispensed into a white, solid bottom 1536-well microtiter plate. 23nL of compound was transferred by a pin tool. The plate was incubated at 37C for 10 min. Two uL of an NADPH regeneration solution (Promega supplied reagent) was dispensed and the reaction was allowed to continue for 60 min at 37C. Then the reaction was stopped by reconstituted P450 Glo-Buffer. After another 20 min of incubation the plate was read on the ViewLux (Perkin Elmer) at 60 sec exposure and 2x2 binning. This protocol was carried out with Promega-Glo reagents and further information can be found at http://www.promega.com/tbs/tb325/tb325.pdf. Data were normalized to the to AC100 inhibition (57uM sulphaphenazole). Keywords: P450, CYP2C9, Luciferase, MLSMR, MLSCN, NIH Roadmap, qHTS, NCGC
# Potency is the fitted concentration of half-maximal effect.
# Cytochrome P450 2C9 (Homo sapiens), sequence (P11712 whole entry, looked up): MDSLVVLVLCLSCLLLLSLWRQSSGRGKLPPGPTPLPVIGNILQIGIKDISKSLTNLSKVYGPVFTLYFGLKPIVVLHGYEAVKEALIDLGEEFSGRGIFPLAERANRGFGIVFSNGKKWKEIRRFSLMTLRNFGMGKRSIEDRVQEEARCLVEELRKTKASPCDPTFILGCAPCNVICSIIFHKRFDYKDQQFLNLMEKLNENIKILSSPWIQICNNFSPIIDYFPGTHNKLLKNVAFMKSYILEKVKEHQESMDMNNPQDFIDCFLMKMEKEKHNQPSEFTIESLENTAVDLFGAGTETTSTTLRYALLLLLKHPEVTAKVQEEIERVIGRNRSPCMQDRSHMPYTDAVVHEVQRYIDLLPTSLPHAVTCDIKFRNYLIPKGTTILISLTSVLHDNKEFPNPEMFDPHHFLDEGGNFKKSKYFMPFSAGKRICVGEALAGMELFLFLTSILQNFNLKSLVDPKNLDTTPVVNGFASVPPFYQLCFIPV
row,SMILES,Potency
1,CC(=O)Nc1nnc(S(N)(=O)=O)s1,inactive
2,Cc1ccc(=O)n(-c2ccccc2)c1,inactive
3,COc1cc2c(cc1OC)-c1cc(=Nc3c(C)cc(C)cc3C)n(C)c(=O)n1CC2,1.26 µM (active)
4,CCN(CC)CCNC(=O)c1cc(S(C)(=O)=O)ccc1OC,inactive
5,NC(=O)N1c2ccccc2C=Cc2ccccc21,inactive
6,CN(C(=O)CCCOc1ccc2[nH]c(=O)ccc2c1)C1CCCCC1,inactive
7,CC1=C(C)C(=O)C(CCCCC#CCCCC#CCO)=C(C)C1=O,5.01 µM (active)
8,C[C@H](CS)C(=O)N1CCC[C@H]1C(=O)O,inactive
9,COc1ccc2c(c1OC)C(=O)O[C@@H]2[C@H]1c2c(cc3c(c2OC)OCO3)CCN1C,0.126 µM (active)
10,NC(N)=NC(=O)Cc1c(Cl)cccc1Cl,inactive
11,CN(C)CCN(Cc1cccs1)c1ccccn1,inactive
12,Cc1ccc(Cl)c(Nc2ccccc2C(=O)O)c1Cl,7.94 µM (active) and 1.26 µM (active)
13,CN=C(NC#N)NCCSCc1nc[nH]c1C,inactive
14,CC1=NS(=O)(=O)c2cc(Cl)ccc2N1,inactive
15,Brc1c(NC2=NCCN2)ccc2nccnc12,inactive
16,Cc1scc2c1N(C(=O)CN1CCN(C)CC1)c1ccccc1NC2=O,2.51 µM (active)
17,Cc1nc2ccccn2c(=O)c1CCN1CCC(C(=O)c2ccc(F)cc2)CC1,inactive
18,CCO/C([O-])=N/c1c[n+](N2CCOCC2)no1,inactive
